± gives the standard deviation of the averaged measurements. Whole data set: some 1,900 compounds, median “relative cell viability (CellTiter-Glo), compound alone” near 1, cut for the lowest 2% near 0.16. This is one part of a sample in which the lowest values are shown more often than they occur.

The values below come from the supplement of paper PMC9399229.

The subject of this assay is Hep3B. The assay can be described thus: relative cell viability (CellTiter-Glo), compound alone (fraction); higher = more viable cells (less growth inhibition). The note with it: cabozantinib 0 µM; 4 days.
Take `C[C@H]1CCC/C=C/[C@@H]2C[C@H](O)C[C@H]2[C@H](O)/C=C/C(=O)O1` [Brefeldin A]: the relative cell viability is 0.111 ± 0.0018.

Consider `O=C1C=CC[C@@H]2[C@H]3CCCN4CCC[C@@H](CN12)[C@@H]34` [Sophocarpine], for which the relative cell viability came out at 1.02 ± 0.17. Turning to `COC(=O)C1=CCCN(C)C1` [Arecoline], the relative cell viability was 1.02 ± 0.074. In turn, `C[C@@H]1[C@H](O)[C@@H](C)/C=C/C=C/CC/C=C/C=C/C=C/C=C/[C@H](O[C@H]2O[C@@H](C)[C@H](O)[C@@H](N)[C@H]2O)C[C@@H]2O[C@](O)(C[C@@H](O)[C@H](O)CC[C@@H](O)C[C@@H](O)C[C@@H](O)CC(=O)O[C@H]1C)C[C@H](O)[C@H]2C(=O)O` [Nystatin (Fungicidin)] registered a relative cell viability of 1.06 ± 0.15.

The compound `CCN1CCN(C(=O)Cc2ccc(Nc3ncc(F)c(Nc4ccc(C(=O)Nc5ccccc5Cl)cc4)n3)cc2)CC1` [Aurora A Inhibitor I] yielded a relative cell viability of 0.328 ± 0.1. `CN1CCN(c2nc3ccccc3nc2Cl)CC1` yielded a relative cell viability of 1.13 ± 0.04. Then `O=c1[nH]c2ccc(Cl)cc2c(N[C@@H]2CN3CCC2CC3)c1-c1nc2ccccc2[nH]1`, with 0.13 ± 0.018; and `CCOC(=O)c1cncn1[C@H](C)c1ccccc1` [Etomidate], with 1.24 ± 0.049. Turning to `Cn1cc(C2=C(c3cn(C4CCN(Cc5ccccn5)CC4)c4ccccc34)C(=O)NC2=O)c2ccccc21`, the relative cell viability amounted to 1.29 ± 0.031. Turning to `CN1[C@@H]2CC(O)C[C@H]1[C@@H]1O[C@@H]12` (stereo not given in full) [Scopine], the relative cell viability turned out to be 1.05 ± 0.1.

For the compound `CC(C)OC(=O)[C@H](C)N[P@](=O)(CO[C@H](C)Cn1cnc2c(N)ncnc21)Oc1ccccc1` [Tenofovir Alafenamide (GS-7340)], the relative cell viability stood at 1.12 ± 0.17.

Take `CCOc1ccccc1-n1c(C(C)N2CCN(C(=O)COc3ccc(Cl)cc3)CC2)nc2ccccc2c1=O` (stereo not given) [Erastin]: the relative cell viability was 1.21 ± 0.063. With `COc1cc([C@@H]2c3cc4c(cc3[C@H](O)[C@H]3COC(=O)[C@@H]23)OCO4)cc(OC)c1OC` [Picropodophyllin (PPP)] the figure was 0.7418 ± 0.0018.

`CCN(Cc1ccc(Cl)nc1)/C(=C/[N+](=O)[O-])NC` [Nitenpyram] registered a relative cell viability of 0.914 ± 0.12. Then `C[C@@H]1O[C@@H](O[C@H]2C[C@@H](O)[C@]3(CO)[C@H]4[C@H](O)C[C@]5(C)[C@@H](C6=CC(=O)OC6)CC[C@]5(O)[C@@H]4CC[C@]3(O)C2)[C@H](O)[C@H](O)[C@H]1O` [Ouabain], with 0.103 ± 0.0012.

In turn, `CC(C)[C@]12O[C@H]1[C@@H]1O[C@]13[C@]1(O[C@H]1C[C@H]1C4=C(CC[C@@]13C)C(=O)OC4)[C@@H]2O` [Triptolide (PG490)] displayed a relative cell viability of 0.179 ± 0.009. The compound `CN1CCc2cc3c(cc2C1C1OC(=O)c2c1ccc1c2OCO1)OCO3` (single isomer, unassigned; (+)) [(+)-Bicuculline] returned a relative cell viability of 1.1 ± 0.094. In the case of `[O-][n+]1ccccc1[S-].[O-][n+]1ccccc1[S-].[Zn+2]` [Zinc Pyrithione], the relative cell viability was found to be 0.0193 ± 0.0014. Then `CCN1CC2(OC(=O)c3ccccc3NC(C)=O)CCC(OC)C34C1C(CC23)C1(O)CC(OC)C2CC4C1(O)C2OC` (stereo not given) [Lappaconite HBr], with 0.984 ± 0.092; and `c1ccc([C@@H]2C[C@H]2NC2CCNCC2)cc1`, with 0.9895 ± 0.0065.
